# TDP1 cell CPT: growth inhibition of DT40 Tdp1-/-;hTDP1 cells with camptothecin (screen for TDP1 inhibitors) | AID 686979 | chicken DT40 Tdp1-/-;hTDP1 cells + 20 nM CPT, ATP luminescence, 48 h | 420,000 compounds, 12% hits | Potency, µM (doses to about 46.2 µM), inactives show at the highest dose activity change, negative = growth inhibition, usual class: inhibitors; note: potency is the fitted concentration of half-maximal effect; nearly all actives have a fitted effect of over 55% in size
#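 Cell growth measured by CellTiter-Glo luminescence after a minimum 48 h, 37 C compound exposure with 20 nM CPT in Tdp1-knockout DT40 cells stably expressing hTDP1, seeded 400/well; qHTS titration format.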
# HT1080NT lethal: kills 2HG-producing HT-1080-NT fibrosarcoma cells | 360,000 compounds, 1.6% hits | HT-1080-NT fibrosarcoma viability, CellTiter-Glo ATP luminescence, 48 h | Potency, µM (top dose mostly 46.1 µM), for inactives: at the top dose activity, negative = less viability, actives largely listed as cytotoxic;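 note: NT is the 2HG producing partner of a matched IDH1 knockdown line; potency is the fitted concentration of half-maximal effect; 0% = DMSO-treated cells and -100% = media-only wells without cells; nearly all actives have a fitted effect of over 55% in size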
#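 Compounds were tested in concentration-response format on HT-1080-NT cells for 48 hours at 37 degrees C. Cell viability came from CellTiter-Glo luminescence; curves were classified by r2, response magnitude and activity.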
# HT1080 IDH1KD tx: HT-1080 IDH1 knockdown cell toxicity (counter line); HT-1080 IDH1 knockdown viability, ATP luminescence, 48 h; Potency, µM (titrated, usually from 46.1 µM), without a hit: at the top dose activity, negative = toxicity, hits mostly cytotoxic; 360,000 compounds, 2% hits; AID 686971;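 note: potency is the fitted concentration of half-maximal effect; 0% = DMSO wells and -100% = cell-free medium wells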
#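 HT-1080-IDH1KD cells (IDH1 knocked down), 750/well in RPMI with 5% FBS, treated with compound 48 h at 37 degrees C. Viability by CellTiter-Glo luminescence, normalised to DMSO and no-cell wells; concentration-response curves classed.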
# DT40 TDP1 no CPT: qHTS for Inhibitors of human tyrosyl-DNA phosphodiesterase 1 (TDP1): qHTS in cells in absence of CPT; DT40 Tdp1-/- hTDP1 cells, no CPT, ATP luminescence, 48 h; Potency, µM (titrated, usually from 46.2 µM), inactives show at the top dose activity change, negative = growth inhibition, usual class: inhibitors; 420,000 compounds, 15% hits; AID 686978, 2013; note: potency is the fitted concentration of half-maximal effect; nearly all actives have a fitted effect of over 55% in size
#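 Seeded 400 DT40-hTDP1 cells/well (vehicle DMSO, no 20 nM CPT); pinned compounds; ≥48 hr at 37 °C; CellTiter-Glo luminescence as viability measure.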
# IL1B secr inh: inflammasome signaling inhibition, IL-1 beta readout; 360,000 compounds, 4.7% hits; activity change, % at 57.5 µM; THP-1 LPS/ATP IL-1B secretion, AlphaLISA, 16 h; hits give low values; in the data active = activity change below about -50%; inconclusive = mostly about -30% to -49%
#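 THP-1 cells pretreated 1 hr with compounds (up to 57.5 uM final), then stimulated with LPS (250 ng/mL final) plus ATP (1.25 mM final); secreted IL-1B measured by AlphaLISA after 16 hr, decreased signal indicating inhibition.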
# Active calls of the source: *; ? = inconclusive; . = not tested or not shown; ! = a repeat was not active; [ ] = dose if it differs, or a comment. In the library only some 19% were active in any assay of this set; here they are far more common. Unless noted, calls come from the whole dose curve; as a rule, active = well fitted curve in the direction sought with a large enough effect; inconclusive = small, poorly fitted or top-dose-only effect, or another doubt; inactive = no such curve, though single readings can be large; an effect the other way counts as inactive or inconclusive. Unless noted, % is set by controls: 0 for no effect and ±100 for the full control effect.
SMILES,TDP1 cell CPT,HT1080NT lethal,HT1080 IDH1KD tx,DT40 TDP1 no CPT,IL1B secr inh
O=C(Nc1nc2cc3c(cc2s1)OCCO3)c1ccc(N2C(=O)CCC2=O)cc1,2%,0%,2%,-19%,9
Cn1c(=O)n(CCOc2ccccc2Cl)c2ccccc21,-3%,-11%,-19%,5.8µM*,0
O=C(N/N=C/c1ccccc1[N+](=O)[O-])c1ccc(COc2ccccc2-c2ccccc2)cc1,12µM*,7%,10%,12µM*,-4
O=c1c2sccc2n(Cc2cccc(F)c2)c(=O)n1-c1ccc(F)cc1,15µM*,-2%,?,18µM*,0
Cn1cnnc1SCC(=O)Nc1cccc(S(=O)(=O)N2CCCCCC2)c1,-6%,2%,4%,-2%,-4
C#CCCC(=O)c1ccccc1/C=[N+](\[O-])c1ccccc1,?,0%,1%,?,16
CC1(C)CC2/C(CO)=C/C=C/[C@](C)(O)CC[C@]21O (stereo partly specified),10%,.,.,-5%,.
O=[N+]([O-])c1ccc(C=Nc2ccccc2)cc1,?,-21%,3%,?,-21
Cc1ccc(-n2nc(CO)c(C(=O)NCCc3ccccc3)n2)cc1C,-14%,.,.,?,.
COc1ccc(Br)cc1/C=N/NC(=O)C(c1ccncc1)N1CCOCC1 (stereo unspecified),?,6%,-3%,23µM*,21
O=C(CN1C(=O)NC2(CCCC2)C1=O)N1CCN(S(=O)(=O)c2cc(Cl)ccc2Cl)CC1,-21%,1%,-2%,?,-6
Cc1cc2oc(=O)c(CC(=O)NCCCN(C)C)c(C)c2c2occ(C(C)(C)C)c12,?,18µM*,5.8µM*,?,-98*
COc1ccc(OC)c(-c2cc(C(=O)Nc3c(C)nn(Cc4ccccc4C)c3C)no2)c1,10µM*,-11%,-24%,10µM*,?
CCc1cccc(C)c1NC(=O)c1cc(S(=O)(=O)N2CCN(c3ccccc3)CC2)ccc1F,16µM*,.,.,9.2µM*,.
CC(C)N(Cc1ccccc1)C(=O)CN1C(=O)COc2ccc(S(=O)(=O)NC3CCCC3)cc21,26µM*,-2%,-17%,23µM*!,?
CC1CCc2nc3ncn(Cc4ccc(Cl)cc4)c(=O)c3cc2C1 (stereo unspecified),18µM*,.,.,23µM*,.
CC(C)(C)NC(=O)c1ccc2nsnc2c1,4%,13%,10%,-1%,1
Nc1ccccc1SC(CC(=O)c1ccccc1)c1ccc([N+](=O)[O-])cc1 (stereo unspecified),15µM*,-9%,?,16µM*,?
COc1ccc(CNC(=O)O[C@H]2CN(C(=O)OC(C)C)N(C(=O)OC(C)C)[C@@H]3CN(S(=O)(=O)c4ccc(C)cc4)C[C@]23O)cc1OC,?,0%,0%,23µM*,-30
CC(=O)OCC(=O)C1(O)CCC2C3CCC4=CC(=O)CCC4(C)C3C(O)CC21C (stereo unspecified),?,?,?,-23%,?
COc1ccc(Cc2[nH]n3c(=O)cc(C(C)C)nc3c2-c2ccccc2)cc1,18µM*,?,?,7.3µM*,73
Cc1cc(-c2nnc(SCC(=O)Nc3cccc(F)c3)n2N)n[nH]1,-12%,-1%,0%,-6%,4
CCOc1ccccc1-c1nc(Cn2c(=O)cc(C)c3c(C)nn(-c4ccccc4)c32)c(C)o1,1%,.,.,5%,.
COc1ccc2c(CNCc3ccc(C)o3)c(C(=O)O)n(Cc3ccccc3C)c2c1,7.3µM*,.,.,3.3µM*,.
Cn1c(=O)c(=O)n(C)c2cc(S(=O)(=O)N3CCCC3C(=O)NCc3cccnc3)ccc21 (stereo unspecified),6%,?,2%,10%,23
SMILES,TDP1 cell CPT,HT1080NT lethal,HT1080 IDH1KD tx,DT40 TDP1 no CPT,IL1B secr inh
Cc1ccc(S(=O)(=O)NCC(=O)OCC(=O)c2c(N)n(C)c(=O)n(C)c2=O)cc1,?,2%,8%,-17%,4
Cc1ccc(C)c(C(O)c2ncc(-c3ccc(F)cc3)[nH]2)c1 (stereo unspecified),16µM*,2%,-3%,15µM*,-19
Cc1cccc(NC(=O)c2c(NC(=O)c3ccco3)sc3c2CCC(C(C)(C)C)C3)c1 (stereo unspecified),5%,.,.,-2%,.
O=C(Nc1ccsc1C(=O)N1CCCC1)c1ccccc1,16µM*,9%,0%,21µM*,-7
O=C(CSc1nc2ccccc2o1)N/N=C/c1ccc(O)c(O)c1,18µM*,-10%,-12%,21µM*,28
CC(C)c1ccc(NC(=O)c2ccc3oc(=O)c(S(=O)(=O)c4ccc(F)cc4)cc3c2)cc1,?,.,.,7.3µM*,.
CC(C)(C)OC(=O)NCc1ccc(CNC(=O)c2nc[nH]c2C(=O)N2CCN(C(=O)OC(C)(C)C)CC2)cc1,?,-3%,2%,18µM*,18
Cc1ccc(NC2CCCN(C(=O)CSc3ccncc3)C2)cc1C (stereo unspecified),-25%,9%,9%,?,1
CC(=O)N1c2ccc(S(=O)(=O)N(C)CC(=O)NCc3ccc(C)cc3)cc2CC1C (stereo unspecified),-20%,3%,-1%,-7%,0
O=C(CN1C=NS(=O)(=O)c2ccccc21)Nc1ccc(F)cc1,-2%,.,.,-15%,.
CCCCc1ncc(CN2CCC(n3nccc3NC(=O)c3ccccc3OC)CC2)[nH]1,?,0%,1%,15µM*,0
CCC(Oc1ccc(C)c(C)c1)C(=O)N1CCCN(C)CC1 (stereo unspecified),0%,-11%,2%,-1%,0
Cc1ccc2ncc3c(-c4ccc(F)cc4)nn(CC(=O)Nc4ccccc4C)c3c2c1,-14%,.,.,7%,.
O=C(COc1coc(CN2CCc3ccccc3C2)cc1=O)Nc1ccc(F)cc1F,-25%,1%,-3%,?,13
COc1ccc(CCN(Cc2cc3cccc(C)c3[nH]c2=O)C(=O)NC2CCCCC2)cc1OC,?,12%,2%,?,-68*
Cc1cc(-c2ccc(S(=O)(=O)Nc3ccc(Br)c(C)c3)s2)on1,23µM*,.,.,15µM*,.
NC(=O)c1cc(C(=O)c2ccc(Cl)cc2)c[nH]1,-17%,1%,3%,?,-17
Cc1cc(SCC(=O)Nc2ccc(C(F)(F)F)cc2)nc(=O)[nH]1,-16%,.,.,-23%,.
CCOC(=O)c1c(NC(=O)C2CCCCC2C(=O)O)sc2c1CCCCC2 (stereo unspecified),0%,-16%,-28%,-2%,29
CCCCOC(=O)c1ccc(NC(=O)C(=O)NCCN(C)C)cc1,?,-7%,-1%,21µM*,-14
COc1ccc(CCNc2ncnc3c2nnn3Cc2ccccc2)cc1OC,23µM*,-12%,-1%,?,-11
CCOc1ccc(S(=O)(=O)N2CCCC(C(=O)NCCN3CCOCC3)C2)cc1Cl (stereo unspecified),?,-9%,-8%,-15%,-7
Cc1ccc(N=Cc2cc3c(cc2O)OC(N)=C(C#N)C3c2ccccc2)cc1 (stereo unspecified),?,?,?,16µM*,?

# Assay outcomes deposited in PubChem by National Center for Advancing Translational Sciences (NCATS).
